Assay results: PubChem BioAssay (NCI)
This is part of a sample that, as a whole, favours compounds with a hit. Of some 79,000 tested, about 15% had one in any assay. Cut-off read from the data, not from the text of the source: active = growth inhibition above about 70%; inactive = the rest.

Assays:
[1] = NCI Yeast Anticancer Drug Screen. Data for the rad50 strain (AID 155);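 note: 0% = growth of vehicle-only cultures of the same strain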; conditions: S. cerevisiae rad50 strain growth inhibition; at 50.0 µM; active compounds read high
Procedure, shortened: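 Growth of the mutant yeast was measured after compound exposure and referenced to vehicle-treated cultures.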

[2] = NCI Yeast Anticancer Drug Screen. Data for the mec2-1 strain (AID 157); conditions: S. cerevisiae mec2-1 strain, at 50.0 µM, active compounds read high
Procedure, shortened: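 Test agents were screened against the mec2-1 yeast strain, with defined DNA repair or cell cycle alteration. Growth was scored as inhibition against vehicle-only controls.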

[3] = NCI Yeast Anticancer Drug Screen. Data for the sgs1 mgt1 strain (AID 161);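 note: 0% = growth of cultures given vehicle only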; conditions: S. cerevisiae sgs1 mgt1 strain, at 50.0 µM, active compounds read high
Procedure, shortened: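 Read-out: growth inhibition vs vehicle controls. Cells: mutant yeast strain deficient in DNA damage repair.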

[4] = NCI Yeast Anticancer Drug Screen. Data for the cln2 rad14 strain (AID 165);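 note: 0% = growth equal to vehicle treated cultures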; conditions: S. cerevisiae cln2 rad14 strain, at 50.0 µM, active compounds read high
Procedure, shortened: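 Growth of compound-exposed yeast (cln2 rad14 genotype) measured and expressed as inhibition relative to vehicle.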

[5] = NCI Yeast Anticancer Drug Screen. Data for the bub3 strain (AID 167); conditions: S. cerevisiae bub3 mutant strain, at 50.0 µM, active compounds read high
Procedure, shortened: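 Whole-cell yeast assay. The mutant strain was incubated with compounds, and growth inhibition was determined by comparison with vehicle-treated cells.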

[6] = NCI Yeast Anticancer Drug Screen. Data for the mlh1 rad18 strain (AID 175); conditions: S. cerevisiae mlh1 rad18 strain growth inhibition; at 50.0 µM; active compounds read high
Procedure, shortened: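 In this whole-cell yeast screen, a strain with altered DNA damage repair is challenged with compound, and its growth is measured against matched vehicle-treated controls.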

Measured: growth inhibition

CSC1=N[C@H](c2ccccc2)CS1
inactive: [1] 21.9% | [2] -9.85% | [3] 21.7% | [4] -3.1% | [5] 20.2% | [6] 23.4%

O=C1CSC(c2cccc([N+](=O)[O-])c2)N1c1ccc(-n2c(-c3ccccc3)nc3ccccc3c2=O)cc1 (stereo unspecified)
inactive: [1] -10.8% | [2] -17.1% | [3] 11.9% | [4] -6.8% | [5] 34% | [6] 7.25%

CC1OC(OC2C(OC(=O)[C@@H]3CC(C)(C)C[C@H]4C5=CC[C@@H]6[C@@]7(C)C[C@H](O)[C@H](OC8OC(CO)C(O)C(O)C8O)[C@@](C)(CO)[C@@H]7[C@H](O)C[C@@]6(C)[C@]5(C)CC[C@@]34C)OCC(O)C2O)C(O)C(O)C1O (stereo partly specified)
inactive: [1] -22.4% | [2] -20.7% | [3] -18.1% | [4] -14.2% | [5] -1.8% | [6] -64.4%

COc1ccc2c(c1)CC[C@@H]1[C@@H]2CC[C@@]2(C)[C@H]1C[C@@](C)(O)[C@H]2O
inactive: [1] -5.65% | [2] 3.05% | [3] -2.45% | [4] -59.9% | [5] 10.8% | [6] -11.7%

Nc1cc(S(=O)(=O)O)ccc1O
inactive: [1] -1% | [2] -16.1% | [3] -21.9% | [4] -41.9% | [5] 3.05% | [6] -33.5%

CC1(CN2CCCCC2)COC(c2ccccc2)(c2ccccc2)OC1
inactive: [1] -8.1% | [2] -8.85% | [3] -13.6% | [4] -36.1% | [5] 5.75% | [6] -0.9%

CS(=O)CC(Nc1ccccc1)c1ccccc1 (stereo unspecified)
inactive: [1] -3.75% | [2] -12.8% | [3] -10.6% | [4] 2% | [5] -25.6% | [6] -3.45%

CCCCN(C(C)=O)c1ccccc1
inactive: [1] -8.8% | [2] 9.45% | [3] 4.2% | [4] -6.15% | [5] -9.4% | [6] 1.1%

N#C/C(=C/C=C/c1ccco1)C(N)=O
inactive: [1] 9.9% | [2] 1.65% | [3] 15.6% | [4] 10.6% | [5] -6.25% | [6] 13.4%

COC(=O)c1ccc(Cc2ccc(C(=O)OC)o2)o1
inactive: [1] -9.05% | [2] 9.2% | [3] -5.25% | [4] -25.4% | [5] -8.35% | [6] -13.8%

Cc1nc2nn(C)cc2c(=O)n1/N=C/c1ccccc1
inactive: [1] -18.8% | [2] -35.5% | [3] -50.1% | [4] -5.9% | [5] -4.15% | [6] -37.4%

O=c1c(-c2ccc(O)cc2)coc2cc(OC3OC(CO)C(O)C(O)C3O)cc(O)c12 (stereo unspecified)
inactive: [1] -35.5% | [2] -26.8% | [3] -40.8% | [4] -10.7% | [5] -60.2% | [6] -83.3%

NC(=O)NC12CC3CC(CC(C3)C1)C2
inactive: [1] 13.3% | [2] -5.8% | [3] 13.1% | [4] -0.75% | [5] 4.9% | [6] 2.75%

COC1(OC)C(Cl)=C(Cl)C2C1C1(Cl)C(Cl)=C(Cl)C2(Cl)C1(OC)OC (stereo unspecified)
inactive: [1] 39.9% | [2] 10.1% | [3] 1.7% | [4] 13.6% | [5] 2.2% | [6] 5.3%

Cc1ccccc1C(=O)NNC(=O)c1cccc2ccccc12
inactive: [1] 27.6% | [2] -24.9% | [3] 7.9% | [4] 3.65% | [5] 0.45% | [6] 6.95%

CN1CCCNCCN(CCc2ccccn2)CCCN(C)CC1
inactive: [1] 2.75% | [2] -1.5% | [3] -12.5% | [4] -7.75% | [5] 0.15% | [6] 6.65%

CCOC(=O)NC(Nc1ccc(F)cc1F)(C(F)(F)F)C(F)(F)F
inactive: [1] 12.8% | [2] -23.4% | [3] -15.7% | [4] 10.2% | [5] -14.8% | [6] 1.4%

O=C(OCCCCCCCCOC(=O)c1ccc([N+](=O)[O-])cc1)c1ccc([N+](=O)[O-])cc1
inactive: [1] 14.6% | [2] 2.15% | [3] 12.2% | [4] 4.1% | [5] -5.4% | [6] 5.9%

CCOC(=O)C1(C)CCCc2sc(N)c(C#N)c21 (stereo unspecified)
inactive: [1] -42.4% | [2] -7.55% | [3] -11.1% | [4] -6.45% | [5] -14.2% | [6] 5.45%

CCCCCCCCCc1ccc(OCCOC(=O)OCCOc2ccc(CCCCCCCCC)cc2)cc1
inactive: [1] 40.9% | [2] -21.9% | [3] 16% | [4] 13.8% | [5] 4.4% | [6] 31.6%

OCc1c(CO)c(Br)c2ccccc2c1Br
inactive: [1] 11.8% | [2] 3.75% | [3] 35% | [4] -6.45% | [5] 4.9% | [6] -6.2%

Oc1ccc(Br)cc1C1Nc2ccccc2S1 (stereo unspecified)
inactive: [1] 0.65% | [2] 6.15% | [3] 0.4% | [4] -28.3% | [5] 5.15% | [6] -1.85%

CCOC(=O)/C(C#N)=C/c1c[nH]c2ccccc12
inactive: [1] 19.6% | [2] 6.05% | [3] 3.5% | [4] 23.8% | [5] 19.3% | [6] 31.4%

CC(CN1CCCC1)OC(=O)C(c1ccccc1)C1CCCC1 (stereo unspecified)
inactive: [1] 6.15% | [2] -20.9% | [3] 20.1% | [4] -50.2% | [5] -4.85% | [6] -14.2%

ClC1CCCCC1
inactive: [1] -12.8% | [2] -2.55% | [3] -0.35% | [4] -7.95% | [5] -7.2% | [6] -31.2%

CCOc1ccc(S(=O)(=O)OCC)cc1
inactive: [1] -15.6% | [2] -14% | [3] -25.2% | [4] 1.35% | [5] -8.45% | [6] -19.6%

CCOc1ccc(N=C2C=C(Nc3ccc(OCC)cc3)C(=Nc3ccc(OCC)cc3)C=C2Nc2ccc(OCC)cc2)cc1
inactive: [1] -17.7% | [2] -14.5% | [3] -24.2% | [4] -18.4% | [5] 2.35% | [6] -24.5%

Cc1ccc2nc(N)nc(N)c2c1
inactive: [1] -12.9% | [2] 7.15% | [3] -8.4% | [4] 3.25% | [5] -10.6% | [6] -3.8%

Nc1c(Cl)cc(C(=O)NC2CC2)cc1Cl
inactive: [1] -13.1% | [2] -27.8% | [3] -11.2% | [4] -4.8% | [5] -26.6% | [6] -24.9%

Cc1nc(/N=C(\N)Nc2ccc(Cl)c(Cl)c2)[nH]c(=O)c1Cc1ccccc1
inactive: [1] 2.3% | [2] 1.65% | [3] -10.1% | [4] -6.75% | [5] -5.05% | [6] 3.65%

CCCCC1(C#Cc2ccccc2)Sc2ccccc2N1C (stereo unspecified)
inactive: [1] -9.9% | [2] -8.45% | [3] 9.25% | [4] -21.9% | [5] -7.9% | [6] 2.25%

CCCCCCCCCCCC(=O)Nc1ccc(C(C)C)cc1
inactive: [1] 4.75% | [2] -7.6% | [3] -13.3% | [4] 18.3% | [5] 21.2% | [6] -12.8%

CCOc1ccccc1NC(=O)C1=C(C)NC(C)=C(C(=O)Nc2ccccc2OCC)C1c1ccc2c(c1)OCO2
inactive: [1] 9.5% | [2] 44.5% | [3] 41.3% | [4] 23.2% | [5] 43.1% | [6] 39.9%

CCOC(=O)/C=C/c1cccc(F)c1
inactive: [1] 19.2% | [2] -5.25% | [3] 7.85% | [4] 12% | [5] 12.2% | [6] 10.5%

Nc1c(Cl)cc2c(c1Br)Cc1cc(F)ccc1-2
inactive: [1] -0.15% | [2] 2.15% | [3] -3.55% | [4] -0.05% | [5] 14.8% | [6] -9.65%

CC(COc1cc(Cl)c(Cl)cc1Cl)OC(=O)COc1ccc(Cl)cc1Cl (stereo unspecified)
inactive: [1] 8.75% | [2] 8.85% | [3] 7.7% | [4] 28.5% | [5] 2.9% | [6] 7%

COc1cc2c(cc1OC)-c1cc3ccc(OC)c(OC)c3c[n+]1CC2
inactive: [1] -8.55% | [2] -21.8% | [3] 23.6% | [4] -14.1% | [5] -9.45% | [6] -4.35%

CCOC(=O)CC(C(=O)OCC)C(C(=O)OCC)C(=O)OCC (stereo unspecified)
inactive: [1] 41.9% | [2] -4.1% | [3] 19.6% | [4] 3.4% | [5] 29.8% | [6] 13.6%

CC(=O)CC(C)(C)c1cc(CC(C)(C)C(N)=O)on1
inactive: [1] 0.75% | [2] 0.25% | [3] 17.4% | [4] 11.2% | [5] 11.3% | [6] 17.2%

Cn1c(=N)n(CC(=O)NC23CC4CC(CC(C4)C2)C3)c2ccccc21
inactive: [1] 11.8% | [2] -15.4% | [3] -26.9% | [4] 2.75% | [5] 2.2% | [6] -11.6%

CC(C)(O)C1COC2=C1C(=O)c1ccccc1C2=O (stereo unspecified)
inactive: [1] 11.8% | [2] -10.2% | [3] 24.6% | [4] 12.6% | [5] 7.2% | [6] -35.9%
